ATXN2 expr inh: ATXN2 expression inhibition; HEK-293 ATXN2-luciferase reporter, luminescence, 24 h; Potency, µM (titrated, usually from 57 µM), for inactives: at the top dose activity change, negative = inhibition, usual class: inhibitors; 0.72% of 360,000 active; AID 1745845; further: potency means the concentration at half of the fitted maximal effect; on the % scale 0 is the no-effect control and ±100 the full control effect; nearly all actives have a fitted effect of over 55% in size
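ATXN2-luciferase reporter cells (luciferase flanked by upstream and downstream ATXN2 gene portions) were treated 24 h at 37 °C with compounds at up to 57 uM. SteadyGlo luminescence gave expression; GF-AFC fluorescence gave viability.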
ATXN viability: viability counter-screen for ATXN expression inhibitors; AID 651635; S2 cells (HEK-293 line with an ATXN2-luciferase reporter) viability, CellTiter-Fluor protease fluorescence, 24 h; 0.49% of 400,000 active; Potency, µM (doses to about 56.7 µM), usual class: cytotoxic; further: potency means the concentration at half of the fitted maximal effect; nearly all actives have a fitted effect of over 40% in size
PINK1 modulator: PINK1 expression modulation; PINK1 immunofluorescence, high-content cytometry, 24 h; Potency, µM (series often up to 76.6 µM), inactives show at the highest dose activation (PINK1 increase), hits mostly activators; 0.2% of 410,000 active; active means well fitted activation curve with a large enough effect; inconclusive means small, poorly fitted or top-dose-only effect; cell line not stated here; further: potency means the concentration at half of the fitted maximal effect; % of control where 0% means no effect; nearly all actives have a fitted effect of over 65% in size
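Stable cell line, 250 cells/well, 12 h attachment; compounds pinned at 5 concentrations, 24 h; CCCP control. Fixed with nuclear dye, primary antibodies 12 h at 10 degrees C, secondary plus cell stain; laser-scanning cytometer read.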
SW480 rereplic: inducers of DNA re-replication in SW480 colon cancer cells; SW480 DNA re-replication, Hoechst DNA content imaging, 48 h; Potency, µM (titrated, usually from 46.1 µM), for the others: top-dose re-replication activation, actives largely listed as activators; 1.8% of 340,000 active; further: potency means the concentration at half of the fitted maximal effect; % of control where 0% means no effect; nearly all actives have a fitted effect of over 55% in size
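Hoechst fluorescence of nuclei (405 nm excitation, 500-530 nm emission) measured by plate-scanning imager after 48 hr compound exposure at 37 C; re-replication scored as increased number of nuclei with elevated intensity.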
IL1B secr inh: blocks inflammasome-driven IL-1 beta release. 4.7% of 360,000 active. activity change, % at 57.5 µM. THP-1 LPS/ATP IL-1B secretion, AlphaLISA, 16 h; stronger effect = lower value; in the data active means activity change below about -50%; inconclusive means mostly about -30% to -49%; further: on the % scale 0 is the no-effect control and ±100 the full control effect
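THP-1 cells pretreated 1 hr with compounds (up to 57.5 uM final), then stimulated with LPS (250 ng/mL final) plus ATP (1.25 mM final); secreted IL-1B measured by AlphaLISA after 16 hr, decreased signal indicating inhibition.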
MCF10A rereplic: induces DNA re-replication in MCF 10a normal breast cells; 2.9% of 350,000 active; MCF 10A DNA re-replication, Hoechst nuclear intensity, 48 h; Potency, µM (series often up to 46.1 µM), for the others: top-dose activity, positive = re-replication, hits mostly activators; further: potency means the concentration at half of the fitted maximal effect; % of control where 0% means no effect; nearly all actives have a fitted effect of over 50% in size
* marks the source's active call; other numbers are inactive results; i = inactive; ? = inconclusive; . = not tested or not shown; [ ] = another dose, or the depositor's remark. Hits are enriched below; roughly 7.1% of the tested compounds scored in any of these assays. Unless noted, the call rests on the fitted dose curve; in most records, active means well fitted curve in the direction sought with a large enough effect; inconclusive means small, poorly fitted or top-dose-only effect, or another doubt; inactive means no such curve, though single readings can be large; an effect the other way counts as inactive or inconclusive.

SMILES | ATXN2 expr inh | ATXN viability | PINK1 modulator | SW480 rereplic | IL1B secr inh | MCF10A rereplic
C#CCOCCOCCOCCNc1nc(N2CCN(C(=O)CCCCCCCCCCNC(=O)[C@H](CCCCN)n3cc(CCO)nn3)CC2)nc(N2CCN(C(=O)CCCCCCCCCCNC(=O)[C@@H]([C@H](C)O)n3cc(C)nn3)CC2)n1 | -6.1% | ? | 15.8% | -15.4%[9.22 µM] | -70.8* | -2.7%
O=C(/C=C/c1ccco1)Nc1ccc(Oc2ccc(Cl)cc2)cc1 | -27.0% | ? | 16.4% | ? | -6.5 | 4.61µM*
CC(C)(C#CCN1CCCCC1)OCCOC(c1ccccc1)c1ccccc1 | -20.0% | ? | ? | 7.9% | -61.3* | ?
CCCn1nc(NC(=O)C(C)(C)C)c2cc3cc(OC)ccc3nc21 | -0.7% | . | 8.7% | 20.6µM* | 63.9 | 14.6µM*
COc1ccc(/C=N/NC(=O)c2sc3nc(C)cc(C)c3c2N)cc1 | -1.2% | i | 13.0% | ? | -26.4 | 5.8µM*
O=C(O)c1ccccc1C(=O)N1CCN(c2cccc(Cl)c2)CC1 | -3.5% | i | -0.7% | -0.5% | -8.1 | -0.6%
COC(=O)c1ccc(COc2ccccc2/C=C/C(=O)c2ccc(OCC(=O)O)cc2)cc1 | -8.7% | i | -3.8% | ? | -93.5* | ?
COc1ccc(/C=C/C(=O)NC(=S)Nc2ccccc2C(=O)NC2CCCCC2)cc1 | ? | ? | . | 4.11µM* | -18.7 | 18.4µM*
O=C(O)c1ccc(/C=N/Nc2nc3ccccc3[nH]2)cc1 | -0.9% | i | 0.4% | 1.8% | 13.1 | 3.9%
COc1ccc2nc3c(cc2c1)c(NC(=O)c1cccs1)nn3CC(C)C | -21.1% | i | 0.5% | 15.5% | -50.7* | ?
CN(CC(=O)Nc1ccc(Cl)cc1)CC(=O)Nc1sc2c(c1C(N)=O)CCC2 | . | ? | 0.7% | . | ? | .
O=C1CC(c2ccc(Cl)cc2)Oc2ccc(Cl)cc21 (centres undefined) | -4.0% | i | 9.1% | ? | -87.2* | ?
O=S(=O)(c1ccc(Oc2ncnc3scc(-c4ccccc4)c23)cc1)N1CCOCC1 | -6.2% | i | 4.4% | 10.2% | -10.1 | 20.6µM*
Cc1cc2[nH]c3c(c[n+](C)c4ccccc34)c2cc1C | ? | . | -2.3% | ? | -98.6* | ?
Cc1[nH]c2c(Cl)cccc2c1CCNC(=O)C1CCCCC1C(=O)OCC(F)(F)F (centres undefined) | -17.3% | i | 1.6% | -0.9% | -79.7* | -4.7%
CCOc1ccccc1NC(=O)c1ccc2c(c1)CCN2S(C)(=O)=O | 18.2% | i | 0.9% | . | . | .
CSc1ccc(CCNC(=O)c2c(C)nn(-c3ccc(F)cc3)c2-n2cccc2)cc1 | ? | ? | 2.5% | . | . | .
CCc1ccc(NC(=O)c2sc3nc(C)cc(C)c3c2NC(=O)c2ccccc2OC)cc1 | 21.6% | i | -1.1% | . | . | .
CC(C)(CNC(=O)c1cc(-c2ccc(Cl)s2)nc2ccccc12)N1CCOCC1 | 2.9% | i | 2.6% | 23.1µM* | ? | ?
CCCOc1cccc(C2c3c(-c4ccccc4O)n[nH]c3C(=O)N2Cc2ccco2)c1 (centres undefined) | . | . | 3.6% | . | . | .
COc1ccccc1C1NC(=O)c2n[nH]c(-c3cccs3)c21 (centres undefined) | 0.8% | i | 3.4% | . | . | .
CN1CCN(c2ccccc2NC(=O)Cn2ncc3c([nH]c4ccccc43)c2=O)CC1 | . | i | 0.4% | ? | -2.5 | -2.0%
CCN(CC)CCn1c2c(c(SCC(=O)Nc3cc(C)cc(C)c3)nc1=O)CCC2 | 12.1% | i | -4.3% | ? | -3.9 | -28.3%
Cc1ccc(CCNC(=O)C2CCN(S(=O)(=O)c3ccc4c(c3)NC(=O)C(C)S4)CC2)cc1 (centres undefined) | ? | ? | 0.2% | -5.7% | -68.5* | -3.1%
Cc1cccn2c(=O)c3cc(C(=O)NCc4ccco4)c(=N)n(CCOCCO)c3nc12 | -14.6% | i | 0.7% | ? | -56.9* | ?
SMILES | ATXN2 expr inh | ATXN viability | PINK1 modulator | SW480 rereplic | IL1B secr inh | MCF10A rereplic
O=c1oc2ccccc2c(NC2CCCCC2)c1NS(=O)(=O)c1ccc(Br)cc1 | -0.1% | ? | -0.4% | ? | -70.6* | 12.5%
O=S(=O)(c1ccc(Cl)cc1)N1CCCc2ccccc21 | 6.5% | i | 3.4% | 0.9% | 21.8 | ?
CCn1c(C(=O)NCc2ccccc2OC)cc2sccc21 | 5.7% | ? | 0.7% | . | . | .
CC1Cn2c(nnc2C23CC4CC(CC(C4)C2)C3)S1 (centres undefined) | -9.9% | i | 1.5%[38.3 µM] | ? | 18.4 | 14.6µM*
CC(C)C(=O)NC(c1ccco1)c1ccc2cccnc2c1O (centres undefined) | ? | ? | -0.1% | 3.66µM* | 120.6 | ?
CCC(=O)Nc1ccc(C(=O)Cn2ncc(Cl)c(Cl)c2=O)cc1 | . | 25.1µM* | -1.8% | ? | -95.6* | 3.66µM*
O=C1NC[C@H](Cc2ccccc2)N(C[C@@H]2CCCN2C[C@H](Cc2ccc(O)cc2)N2C[C@H](Cc3ccccc3)N(CC3CCCCCC3)C(=O)C2=O)C1=O | -28.0% | ? | -0.8% | . | -82.6* | .
Cc1cccc(-c2[nH]c(C(C)(C)C)nc2-c2ccc3c(c2)OCO3)n1 | 15.3µM* | . | . | . | . | .
COc1ccc(N(Cc2cc3cccc(C)c3[nH]c2=O)C(=O)c2cccc(Cl)c2)cc1 | -26.9% | ? | -1.4% | . | . | .
C/C(=N\NC(=O)C(c1ccccc1)c1ccccc1)c1ccccn1 | 3.55µM* | 6.31µM* | 3.5% | -37.1% | -96.6* | ?
CCOc1ccccc1NC(=O)C(CC(C)C)NS(=O)(=O)c1ccc2c(c1)CCN2C(C)=O (centres undefined) | 2.7% | i | 1.5% | . | . | .
O=C(CNc1cc(S(=O)(=O)N2CCCC2)ccc1OCC(F)(F)F)Nc1ccc(SC(F)F)cc1 | ? | ? | -1.6% | 4.0% | -68.2* | 28.8%
CCOC(=O)c1c(NC(=S)N2CCN(C)CC2)sc(C)c1-c1ccccc1 | 0.0% | i | -1.6% | ? | ? | 25.9µM*
Cc1ccc(-c2nc(NCCCO)c3ccccc3n2)cc1 | 1.0% | i | 0.5% | 3.5% | ? | 9.5%
COc1ccc(C(=O)NC(=S)Nc2ccc(Cc3ccncc3)cc2)cc1 | -26.5% | ? | 4.9% | ? | -64.1* | ?
CC(C)Cc1cc(C(=O)NCC2Cc3cc(F)cc(-c4ccccn4)c3O2)no1 (centres undefined) | . | ? | -0.5% | . | . | .
CCSc1nnc(NC(=O)c2csc3c2CCC(C)C3)s1 (centres undefined) | -1.9% | i | 12.2%[38.3 µM] | 12.4% | 32.0 | -6.1%
COc1cc(=O)n2c(c1C(=O)NCc1ccco1)CCN(C(=O)c1ccccc1-c1ncc[nH]1)CC2 | . | i | 1.8% | . | . | .
CC1(C)Oc2ccc3ccc(=O)oc3c2/C(=C/NC2CCCCC2)C1=O | -12.9% | i | 7.0% | ? | 0.0 | 14.6µM*
O=C(c1nn2c(C(F)(F)F)cc(-c3ccccc3)nc2c1Cl)N1CCN2CCCC2C1 (centres undefined) | -29.8% | i | -0.1% | -19.4% | -64.3* | 0.3%
